{"source": "PubChem BioAssay AID1347419", "about": "(Sanford-Burnham Center for Chemical Genomics, 2020)", "note": "Out of some 99,000 compounds screened, about 820 (0.83%) were called active.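 Rule for the calls: active = Z-score of -3 or lower, scaled per plate to the spread of control and sample wells; inactive = z-score above -3.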 Only a selection was taken, and actives are over-represented in it overall."}
{"target": "Protein-tyrosine kinase 2-beta (Homo sapiens) (UniProt Q14289)", "sequence (Q14289 whole entry, looked up)": "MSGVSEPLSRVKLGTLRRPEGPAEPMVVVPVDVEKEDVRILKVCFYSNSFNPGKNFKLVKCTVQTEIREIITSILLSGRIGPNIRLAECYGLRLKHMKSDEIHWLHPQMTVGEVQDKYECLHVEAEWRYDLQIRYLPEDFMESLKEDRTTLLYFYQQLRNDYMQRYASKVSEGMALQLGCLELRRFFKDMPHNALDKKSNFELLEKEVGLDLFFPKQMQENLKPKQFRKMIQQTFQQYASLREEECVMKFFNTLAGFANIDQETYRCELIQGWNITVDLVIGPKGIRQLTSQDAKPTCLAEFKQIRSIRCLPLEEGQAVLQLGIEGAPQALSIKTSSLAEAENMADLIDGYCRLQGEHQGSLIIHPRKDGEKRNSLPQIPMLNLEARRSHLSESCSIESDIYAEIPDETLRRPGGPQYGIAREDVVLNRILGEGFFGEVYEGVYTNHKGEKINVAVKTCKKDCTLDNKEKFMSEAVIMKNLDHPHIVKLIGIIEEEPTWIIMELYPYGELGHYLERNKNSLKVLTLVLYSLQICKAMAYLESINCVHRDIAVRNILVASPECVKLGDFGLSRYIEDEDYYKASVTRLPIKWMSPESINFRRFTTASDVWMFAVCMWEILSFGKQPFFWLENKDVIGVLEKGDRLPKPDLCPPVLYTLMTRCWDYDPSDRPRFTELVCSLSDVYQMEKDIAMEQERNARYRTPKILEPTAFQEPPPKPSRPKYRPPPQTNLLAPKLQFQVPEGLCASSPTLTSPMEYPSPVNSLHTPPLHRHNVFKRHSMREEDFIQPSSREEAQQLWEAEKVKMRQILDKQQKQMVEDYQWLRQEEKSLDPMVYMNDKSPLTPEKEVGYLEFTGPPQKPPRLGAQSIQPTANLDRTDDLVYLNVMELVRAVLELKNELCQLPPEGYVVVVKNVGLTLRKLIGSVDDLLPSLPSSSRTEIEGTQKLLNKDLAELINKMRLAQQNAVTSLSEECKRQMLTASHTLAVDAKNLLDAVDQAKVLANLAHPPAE", "assay": "antagonists of Pyk2 self-association, primary screen, Q293 cells, FERM NanoBiT luminescence, HTS (AID 1347419);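 note: the deposit names both 25 µM and 10 µM; negative z-score means lost luminescence so less FERM oligomerization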", "design": "dose or concentration left out as unconfirmed", "settings": "active compounds read low"}
{"compound": "Cc1nc2ccccc2n1CC(=O)N/N=C/c1cccs1", "z-score": "0.4 (inactive)"}
{"compound": "Cc1cc([N+](=O)[O-])ccc1NC1CCCC1", "z-score": "0.61 (inactive)"}
{"compound": "CCc1ccc(NC(=O)c2ccc(Cn3cc([N+](=O)[O-])cn3)cc2)cc1", "z-score": "-0.1 (inactive)"}
{"compound": "COc1ccc(Br)cc1CN(C)CC(=O)Nc1cc([N+](=O)[O-])ccc1OC", "z-score": "-1.86 (inactive)"}
{"compound": "CC(C)(C)C1CCC(=NNC(=O)c2cc(-c3ccccc3)n[nH]2)CC1", "note": "(stereo unspecified)", "z-score": "0.56 (inactive)"}
{"compound": "O=C1c2ccccc2C2=Nc3ccccc3SC(c3ccccc3F)C12", "note": "(stereo unspecified)", "z-score": "-4.39 (active)"}
{"compound": "C=CCn1c(CSc2nc3ccccc3s2)nnc1SCC(=O)NCc1ccco1", "z-score": "0.84 (inactive)"}
{"compound": "O=c1c(Cl)c(NCc2ccc(F)cc2Cl)cnn1C12CC3CC(CC(C3)C1)C2", "z-score": "0.24 (inactive)"}
{"compound": "Cc1ccccc1OCC(=O)Nc1ccc(N2CCN(C(=O)C(C)C)CC2)c(Cl)c1", "z-score": "-3.97 (active)"}
{"compound": "CC(=O)Cc1nsc(NC(=O)c2ccc(COc3ccc(C)cc3)o2)n1", "z-score": "-0.45 (inactive)"}
{"compound": "Cc1nn(CC(=O)Nc2ccc(N(C)C)cc2)c(C)c1[N+](=O)[O-]", "z-score": "-0.87 (inactive)"}
{"compound": "CCCc1[nH]nc2c1C(c1c(C)nn(-c3ccccc3)c1Cl)C(C#N)=C(N)O2", "note": "(stereo unspecified)", "z-score": "0.22 (inactive)"}
{"compound": "COc1ccc(CC(=O)Nc2cc(S(=O)(=O)N3CCCCC3)ccc2N2CCN(C)CC2)cc1", "z-score": "0.23 (inactive)"}
{"compound": "COc1ccc(S(=O)(=O)N2CCCCC2)cc1Br", "z-score": "-0.87 (inactive)"}
{"compound": "CC(C)(C)C1C/C(=C/c2ccco2)C(=O)/C(=C/c2ccco2)C1", "note": "(stereo unspecified)", "z-score": "0.6 (inactive)"}
{"compound": "Cc1ccc(-c2csc(NC(=O)c3cccs3)n2)cc1", "z-score": "-3.32 (active)"}
{"compound": "N#Cc1c(NC(=O)CCCN2C(=O)c3ccccc3C2=O)oc(-c2ccccc2)c1-c1ccccc1", "z-score": "-3.57 (active)"}
{"compound": "Cc1ccc(Nc2nnc(SCC(=O)c3cc4ccccc4o3)s2)cc1C", "z-score": "-0.02 (inactive)"}
{"compound": "COC(=O)[C@H]1Cc2cnoc2C[C@]1(C)C(=O)O", "z-score": "1.39 (inactive)"}
{"compound": "Cc1ccc(-n2c(SCC(=O)NCc3ccc4c(c3)OCO4)nnc2-c2cccnc2)c(C)c1", "z-score": "-4.03 (active)"}
{"compound": "COC(=O)c1ccc(C(=O)OC)c(NC(=S)N2CCN(c3cc(Cl)ccc3C)CC2)c1", "z-score": "0.27 (inactive)"}
{"compound": "O=C(NCCc1ccccc1)C1CCN(S(=O)(=O)c2ccc(Br)s2)CC1", "z-score": "0.91 (inactive)"}
{"compound": "O=c1c(-c2ccc3c(c2)OCCO3)c(C(F)(F)F)oc2cc(O)cc(O)c12", "z-score": "-1.19 (inactive)"}
{"compound": "CC(C)CN(C(=O)CN1CCN(S(=O)(=O)c2ccccc2)CC1)c1c(N)n(CC(C)C)c(=O)[nH]c1=O", "z-score": "0.05 (inactive)"}
{"compound": "Cc1ccc(C(=O)C(=S)N2CCOCC2)cc1", "z-score": "-0.25 (inactive)"}
{"compound": "O=C(CCN1C(=O)c2ccccc2C1=O)Nc1ccncc1", "z-score": "0.81 (inactive)"}
